The values that follow come from PubChem BioAssay (NCI).

The structures appear in SMILES notation. About 83,000 compounds went through this panel and 20% of them were active in at least one assay; those are over-represented in the sample as a whole.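 Interpretation: 100, growth as untreated; towards 0, rising growth inhibition; 0, no net growth; 0 to -100, cell death. Compounds scoring below 10 were considered active.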 Unmarked numbers belong to inactive results. Calls of active or inactive are those of the source.

The first assay deals with SNB-19 CNS. Nature of the assay: NCI-60 one-dose screen, 48 h (100 = growth as untreated, 0 = no growth, -100 = all killed). The settings on record: 10 µM unless noted.
Turning to `N#Cc1c(-c2ccccc2Cl)cc(-c2c[nH]c3ccccc23)[nH]c1=O`, the growth is 69.5%.

With `CN1CCN(/C(=N\c2sc(-c3ccccc3)nc2-c2ccccc2)c2ccccc2)CC1`, the growth was 100%.

As to `COc1ccc(-c2cc(C(=O)NCc3ccccc3)nn2-c2ccc(S(C)(=O)=O)cc2)cc1OC`, the growth was 95.2%.

In the case of `O=C(COc1ccc(NC(=O)Nc2ccc(Cl)c(Cl)c2)cc1)N=Nc1c(O)[nH]c2ccc(Cl)cc12`, the growth was -13.8% (active).

Consider `C=C1CC[C@@H]2[C@]3(C)COC(c4cn(-c5ccccc5)nc4-c4ccccc4)O[C@@H]3CC[C@@]2(C)[C@@H]1C/C=C1/C(=O)OC[C@H]1O` (stereo partly specified), for which the growth was -60.8% (active).

In the case of `CC(=O)Nc1cccc(-c2nc3cc(-c4ccc(O)cc4)ccc3n2C)c1`, the growth was 51.2%.

On to `O=C(/C=C/c1ccc(-c2ccccc2)cc1)c1nc2ccccc2n1Cc1ccc(F)cc1`, for which the growth was 44.6%.

Consider `Cc1cc2nc3c4ccccc4n(CCNCCN(C)C)c3nc2cc1C`, for which the growth was 35.3%.

Turning to `c1ccc(-c2csc(Nc3cccc(Nc4nc(-c5ccccc5)cs4)c3)n2)cc1`, the growth is 58%.

Regarding `O=C(N/N=C/c1ccc(-c2ccc(O)cc2)s1)c1[nH]c2ccc(Br)cc2c1-c1ccccc1`, the growth was 20.2%.

Regarding `COCOc1cc2c(=O)c(C)c(C(=O)N[C@@H](Cc3ccccc3)C(O)C(=O)NCc3ccccc3)oc2cc1OC` (stereo partly specified), the growth was 15.7%.

`COc1cc2oc(-c3cccc(C(=O)Nc4ccc(Cl)cc4)c3)cc(=O)c2c(OCCNC(=O)[C@@H](N)CCC(=O)O)c1OC`: the growth is 93.6%.

Regarding `Cn1cc(-c2nc(N)nnc2-c2c[nH]c3ccc(Br)cc23)c2cccnc21`, the growth was 52.7%.

As to `O=C1c2c(c3c4cc(F)ccc4oc3c3[nH]c4ccc(Br)cc4c23)C(=O)N1O`, the growth was 14.2%.

Consider `CCCCNC(=S)Nc1ccc(OCc2nc3ccccc3[nH]2)cc1`, for which the growth is 70%.

As for `COc1cc(-c2ccc(/C=N/NC(=O)c3[nH]c4ccc(Br)cc4c3-c3ccccc3)s2)cc(OC)c1OC`, the growth is 63.9%.

Regarding `C=C1CC[C@@H]2[C@]3(C)COC(c4cn[nH]c4-c4ccc(C)cc4)O[C@@H]3CC[C@@]2(C)[C@@H]1C/C=C1/C(=O)OCC1O` (stereo partly specified), the growth is 37.7%.

Take `COc1cc2c(c(OC)c1OC)C(=O)CC(c1cccc(NC(=O)c3cc(N)ccc3Cl)c1)O2` (stereo unspecified): the growth is 77.4%.

With `COc1cc2c(c(OC)c1OC)C(=O)CC(c1cccc(NC(=O)c3cccc(NC(=O)[C@H](C)NC(=O)OC(C)(C)C)c3)c1)O2` (stereo partly specified), the growth is 78.8%.

For the compound `C=C1CCC2C3(C)COC(c4cc(F)cc(F)c4)OC3CCC2(C)C1CC(O)C1=CCOC1=O` (stereo unspecified), the growth is 88.6%.

With `O=C(/C=C/c1ccc(O)c(O)c1)NC1CCOC1O` (stereo unspecified), the growth was 98.8%.

With `C/C(=N\N=C1/C(=O)Nc2ccc(Cl)cc21)c1ccc2c(c1)Nc1ccccc1S2`, the growth is 18.7%.

On to `CC(C)CCNC(=O)N/C(N)=N/c1nc2ccccc2s1`, for which the growth was 58.4%.

For the compound `OCNc1ccc(-n2cnc3cc(-c4ccc(O)cc4)ccc32)cc1C(F)(F)F`, the growth was 35.2%.

`C=C1CCC2C3(C)COC(c4ccc(F)cc4)OC3CCC2(C)C1C/C=C1/C(=O)OCC1O` (stereo unspecified): the growth is -55.8% (active).

For `O=c1[nH]n(C(=S)N/N=C/c2ccccc2Cl)c(=O)c2ccccc12`, the growth was 8.55% (active).

On to `N#Cc1c(-c2cccc(Cl)c2Cl)cc(-c2ccc3ccccc3c2)[nH]c1=O`, for which the growth was 39.2%.

Regarding `Clc1cccc(Cl)c1/C=C/c1cc(/C=C/c2ccc(Br)cc2)c2ccccc2n1`, the growth was 92.5%.

With `CC(C)c1ccc2c(N)c(C(=O)Nc3ccc(C(F)(F)F)cn3)sc2n1`, the growth is 71.5%.

Take `CCN(CC)C(=O)N/C(N)=N/c1nc2ccccc2s1`: the growth was 56.5%.

Turning to `O=C(COc1ccc(NC(=O)Nc2ccc(Cl)c(Cl)c2)cc1)N=Nc1c(O)[nH]c2ccc([N+](=O)[O-])cc12`, the growth was 67%.

In the case of `Cc1cc2c(cc1Cl)C(=O)/C(=C/c1ccc(F)cc1)O2`, the growth was 90.3%.

For the compound `CCCCOc1ccc(NC(=O)c2sc3nc(C)ccc3c2N)cc1`, the growth is 0.979% (active).

As to `O=C1Nc2cc(Cl)ccc2/C1=C/c1cccc(OCc2ccccn2)c1`, the growth was 20.5%.

Regarding `NS(=O)(=O)c1ccc(N=Nc2c(O)n(CC(=O)Nc3ccccc3Cl)c3ccccc23)cc1`, the growth was 36.9%.

As to `O=C(Nc1cccc(-n2cnc3cc(-c4ccc(O)cc4)ccc32)c1)C1CC1`, the growth was 32.9%.

On to `C=C1CC[C@@H]2[C@]3(C)COC(c4cn[nH]c4-c4ccc(OC)cc4)O[C@@H]3CC[C@@]2(C)[C@@H]1C/C=C1/C(=O)OCC1O` (stereo partly specified), for which the growth was 18.5%.

Turning to `CC(=O)Nc1ccc(-c2cn(-c3cccc(C(=O)Nc4ccc(N5CCN(C)CC5)cc4)c3)nn2)cn1`, the growth was 49.4%.

The test system of a further assay is U251 CNS. The assay is described as above. The settings on record: 10 µM unless noted.
For `N#Cc1c(-c2ccccc2Cl)cc(-c2c[nH]c3ccccc23)[nH]c1=O`, the growth was 67%.

With `CN1CCN(/C(=N\c2sc(-c3ccccc3)nc2-c2ccccc2)c2ccccc2)CC1`, the growth is 86%.

Turning to `COc1ccc(-c2cc(C(=O)NCc3ccccc3)nn2-c2ccc(S(C)(=O)=O)cc2)cc1OC`, the growth is 99.2%.

Regarding `O=C(COc1ccc(NC(=O)Nc2ccc(Cl)c(Cl)c2)cc1)N=Nc1c(O)[nH]c2ccc(Cl)cc12`, the growth was -84.5% (active).

In the case of `C=C1CC[C@@H]2[C@]3(C)COC(c4cn(-c5ccccc5)nc4-c4ccccc4)O[C@@H]3CC[C@@]2(C)[C@@H]1C/C=C1/C(=O)OC[C@H]1O` (stereo partly specified), the growth is -88.5% (active).

Turning to `CC(=O)Nc1cccc(-c2nc3cc(-c4ccc(O)cc4)ccc3n2C)c1`, the growth was 58.7%.

In the case of `O=C(/C=C/c1ccc(-c2ccccc2)cc1)c1nc2ccccc2n1Cc1ccc(F)cc1`, the growth was 32.5%.

Take `Cc1cc2nc3c4ccccc4n(CCNCCN(C)C)c3nc2cc1C`: the growth was 36.5%.

Turning to `c1ccc(-c2csc(Nc3cccc(Nc4nc(-c5ccccc5)cs4)c3)n2)cc1`, the growth is 51.2%.

Take `O=C(N/N=C/c1ccc(-c2ccc(O)cc2)s1)c1[nH]c2ccc(Br)cc2c1-c1ccccc1`: the growth was 25.7%.

`COCOc1cc2c(=O)c(C)c(C(=O)N[C@@H](Cc3ccccc3)C(O)C(=O)NCc3ccccc3)oc2cc1OC` (stereo partly specified): the growth is -36.6% (active).

As for `COc1cc2oc(-c3cccc(C(=O)Nc4ccc(Cl)cc4)c3)cc(=O)c2c(OCCNC(=O)[C@@H](N)CCC(=O)O)c1OC`, the growth was 87.4%.

On to `Cn1cc(-c2nc(N)nnc2-c2c[nH]c3ccc(Br)cc23)c2cccnc21`, for which the growth is 39.5%.

For `O=C1c2c(c3c4cc(F)ccc4oc3c3[nH]c4ccc(Br)cc4c23)C(=O)N1O`, the growth was 18.5%.

In the case of `CCCCNC(=S)Nc1ccc(OCc2nc3ccccc3[nH]2)cc1`, the growth is 57.4%.

Regarding `COc1cc(-c2ccc(/C=N/NC(=O)c3[nH]c4ccc(Br)cc4c3-c3ccccc3)s2)cc(OC)c1OC`, the growth was 63.4%.

On to `C=C1CC[C@@H]2[C@]3(C)COC(c4cn[nH]c4-c4ccc(C)cc4)O[C@@H]3CC[C@@]2(C)[C@@H]1C/C=C1/C(=O)OCC1O` (stereo partly specified), for which the growth is -63.3% (active).

Turning to `COc1cc2c(c(OC)c1OC)C(=O)CC(c1cccc(NC(=O)c3cc(N)ccc3Cl)c1)O2` (stereo unspecified), the growth is 65.6%.

On to `COc1cc2c(c(OC)c1OC)C(=O)CC(c1cccc(NC(=O)c3cccc(NC(=O)[C@H](C)NC(=O)OC(C)(C)C)c3)c1)O2` (stereo partly specified), for which the growth was 78.1%.

In the case of `C=C1CCC2C3(C)COC(c4cc(F)cc(F)c4)OC3CCC2(C)C1CC(O)C1=CCOC1=O` (stereo unspecified), the growth was 69.1%.

In the case of `O=C(/C=C/c1ccc(O)c(O)c1)NC1CCOC1O` (stereo unspecified), the growth was 95.4%.

In the case of `C/C(=N\N=C1/C(=O)Nc2ccc(Cl)cc21)c1ccc2c(c1)Nc1ccccc1S2`, the growth is -32.1% (active).

As to `CC(C)CCNC(=O)N/C(N)=N/c1nc2ccccc2s1`, the growth is 67.4%.

As for `OCNc1ccc(-n2cnc3cc(-c4ccc(O)cc4)ccc32)cc1C(F)(F)F`, the growth was 16.8%.

With `C=C1CCC2C3(C)COC(c4ccc(F)cc4)OC3CCC2(C)C1C/C=C1/C(=O)OCC1O` (stereo unspecified), the growth is -94.4% (active).

Regarding `O=c1[nH]n(C(=S)N/N=C/c2ccccc2Cl)c(=O)c2ccccc12`, the growth is -46.5% (active).

With `N#Cc1c(-c2cccc(Cl)c2Cl)cc(-c2ccc3ccccc3c2)[nH]c1=O`, the growth is 6.58% (active).

For `Clc1cccc(Cl)c1/C=C/c1cc(/C=C/c2ccc(Br)cc2)c2ccccc2n1`, the growth was 101%.

Consider `CC(C)c1ccc2c(N)c(C(=O)Nc3ccc(C(F)(F)F)cn3)sc2n1`, for which the growth was 62.9%.

`CCN(CC)C(=O)N/C(N)=N/c1nc2ccccc2s1`: the growth was 66.9%.

Turning to `O=C(COc1ccc(NC(=O)Nc2ccc(Cl)c(Cl)c2)cc1)N=Nc1c(O)[nH]c2ccc([N+](=O)[O-])cc12`, the growth is 19.4%.

For the compound `Cc1cc2c(cc1Cl)C(=O)/C(=C/c1ccc(F)cc1)O2`, the growth is 89.9%.

Regarding `CCCCOc1ccc(NC(=O)c2sc3nc(C)ccc3c2N)cc1`, the growth is 0.73% (active).

In the case of `O=C1Nc2cc(Cl)ccc2/C1=C/c1cccc(OCc2ccccn2)c1`, the growth is -17.4% (active).

For `NS(=O)(=O)c1ccc(N=Nc2c(O)n(CC(=O)Nc3ccccc3Cl)c3ccccc23)cc1`, the growth is 6.28% (active).

For the compound `O=C(Nc1cccc(-n2cnc3cc(-c4ccc(O)cc4)ccc32)c1)C1CC1`, the growth was 9.54% (active).

On to `C=C1CC[C@@H]2[C@]3(C)COC(c4cn[nH]c4-c4ccc(OC)cc4)O[C@@H]3CC[C@@]2(C)[C@@H]1C/C=C1/C(=O)OCC1O` (stereo partly specified), for which the growth was -76% (active).

`CC(=O)Nc1ccc(-c2cn(-c3cccc(C(=O)Nc4ccc(N5CCN(C)CC5)cc4)c3)nn2)cn1`: the growth is 50.8%.
